M1 antag = human M1 muscarinic receptor antagonists, primary screen, CHO-K1 cells, Fluo-8 calcium fluorescence, 1536-well; Muscarinic acetylcholine receptor M1 (Homo sapiens), P11229; CHO-K1 hM1, ACh EC80 antagonist; inhibition, % at 3 µM; actives 1.3% (n = 360,000);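 active = percent inhibition above its own plate's cutoff, namely the mean of that plate's compound wells plus 3 SD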;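 note: peak over basal fluorescence ratio during 140 s after agonist addition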
Target sequence (P11229 whole entry, looked up): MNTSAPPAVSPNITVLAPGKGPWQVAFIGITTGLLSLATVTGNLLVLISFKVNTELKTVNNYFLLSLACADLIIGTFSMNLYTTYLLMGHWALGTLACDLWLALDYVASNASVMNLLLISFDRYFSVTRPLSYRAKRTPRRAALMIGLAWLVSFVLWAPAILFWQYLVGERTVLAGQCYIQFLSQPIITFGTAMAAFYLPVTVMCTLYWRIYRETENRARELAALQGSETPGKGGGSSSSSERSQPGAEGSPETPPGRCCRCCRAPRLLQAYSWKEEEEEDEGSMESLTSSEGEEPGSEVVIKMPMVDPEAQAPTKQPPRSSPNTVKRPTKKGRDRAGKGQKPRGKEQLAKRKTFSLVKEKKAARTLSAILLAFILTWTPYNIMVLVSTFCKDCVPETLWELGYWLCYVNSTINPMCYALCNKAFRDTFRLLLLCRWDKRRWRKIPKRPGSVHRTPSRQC
ATG4B inh = ATG4B protease inhibitors, primary screen, biochemical, fluorescence, uHTS; inhibition, % at 8.33 µM; actives 0.51% (n = 340,000); AID 504462, 2011; ATG4B cleavage of LC3-PLA2, NBD-HPC fluorescence, 1 h; in the data active = inhibition above about 40%
M1 PAM = human M1 muscarinic receptor positive allosteric modulators, primary screen, CHO-K1 cells, Fluo-8 calcium fluorescence, 1536-well. CHO-K1 hM1, ACh EC20; 0% = ACh EC20, 100% = maximal ACh. activation, % at 3 µM. actives 0.088% (n = 360,000); in the data active = activation above about 19%, passing the limit was not always enough
Myeloid diff MLP = induction of myeloid progenitor differentiation, primary screen, cell-based, flow cytometry, MLPCN library. calls only at 10 µM. ER-HoxA9 myeloid progenitors, lysozyme-GFP differentiation. actives 1% (n = 360,000);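 active = normalized GFP-positive differentiation at or above the plate's own cutoff, the solvent-only control mean plus 3 SD; inconclusive = no clear call, values can overlap the other calls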;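 note: cells exposed to compound for four days before flow analysis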
SKN-1 inh = suppressors of acrylamide-induced Pgst-4::GFP reporter in worms, primary screen, SKN-1 inhibitor project, whole organism, uHTS, GFP/RFP fluorescence ratio, strain VP596. inhibition, % at 21.8 µM. actives 0.49% (n = 360,000). AID 624304, 2012. C. elegans VP596 Pgst-4::GFP/RFP ratio, 24 h;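 active = interference check ratio from 0.5 to 1.5 plus GFP to RFP signal ratio inhibition reaching or exceeding a fixed threshold, cut at about 30% in these data, passing the limit was not always enough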
CHRM1 agonist = human M1 muscarinic receptor agonists, primary screen, Fluo-8 calcium fluorescence, CHO-K1 cells, HTS; Muscarinic acetylcholine receptor M1 (Homo sapiens), P11229; CHO-K1 hM1, agonist mode; 0% DMSO, 100% acetylcholine EC100; activation, % at 3 µM; actives 0.33% (n = 360,000);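 active = activation above the run's mean compound activation plus 3 SD, cut at about 16% in these data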;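 note: peak over basal fluorescence ratio within a 140 s kinetic read after compound addition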
Numbers stand for hits. Most compounds without a hit are left out; they make up all but 3.5% or so of the library.

What do the screens show for `CC1(C(=O)O)CCC(C(=O)NNC(=O)c2ccccc2Cl)C1(C)C` (stereo not given)?
M1 antag: inactive; ATG4B inh: inactive; M1 PAM: inactive; Myeloid diff MLP: inactive; SKN-1 inh: inactive; CHRM1 agonist: inactive

What do the screens show for `Cc1ccccc1C(=O)NC(C)c1ccc2c(c1)CCCC2` (stereo not given)?
M1 antag: inactive; ATG4B inh: inactive; M1 PAM: inactive; Myeloid diff MLP: inactive; SKN-1 inh: inactive; CHRM1 agonist: inactive

Results for CCc1ccc2nc(SCC(=O)N3CC(=O)Nc4ccccc43)c(C#N)cc2c1 ?
M1 antag: inactive; ATG4B inh: inactive; M1 PAM: inactive; Myeloid diff MLP: active; SKN-1 inh: inactive; CHRM1 agonist: inactive

Results for CN(CC(=O)Nc1cccc(F)c1)CC(=O)N1CCCCC1 ?
M1 antag: inactive; ATG4B inh: inactive; M1 PAM: inactive; Myeloid diff MLP: inactive; SKN-1 inh: inactive; CHRM1 agonist: inactive

What do the screens show for `CCOC(=O)C1=C(C)NC2=C(C(=O)CCC2)C1c1ccc(N(C)C)cc1` (stereo not given)?
M1 antag: 44.9; ATG4B inh: inactive; M1 PAM: inactive; Myeloid diff MLP: inactive; SKN-1 inh: inactive; CHRM1 agonist: inactive

How did Cc1nc(NC(=O)c2ccccc2)sc1C1(C)CC(c2c(Cl)cccc2Cl)=NO1 (stereo not given) do in these assays?
M1 antag: inactive; ATG4B inh: inactive; M1 PAM: inactive; Myeloid diff MLP: inactive; SKN-1 inh: inactive; CHRM1 agonist: inactive

What do the screens show for `FC(F)(F)c1cccc(-c2nc(-c3ccncc3)no2)c1`?
M1 antag: inactive; ATG4B inh: inactive; M1 PAM: inactive; Myeloid diff MLP: inactive; SKN-1 inh: 50.1; CHRM1 agonist: inactive

How did CCOc1ccccc1C(=O)N(Cc1ccccc1)Cc1cc2cc3c(cc2[nH]c1=O)OCCO3 do in these assays?
M1 antag: inactive; ATG4B inh: inactive; M1 PAM: inactive; Myeloid diff MLP: active; SKN-1 inh: inactive; CHRM1 agonist: inactive

What do the screens show for `CC(=O)C1=CCC(c2ccc(Br)cc2)N(S(=O)(=O)c2ccc(C)cc2)C1` (stereo not given)?
M1 antag: 36.9; M1 PAM: inactive; Myeloid diff MLP: inactive; SKN-1 inh: inactive; CHRM1 agonist: inactive

What do the screens show for `Cc1cc(C)nc(NC(=O)c2cccs2)n1`?
M1 antag: inactive; ATG4B inh: inactive; M1 PAM: inactive; Myeloid diff MLP: inactive; SKN-1 inh: inactive; CHRM1 agonist: inactive

Results for Nc1nc(SCC(=O)Nc2ccc([N+](=O)[O-])cc2)n[nH]1 ?
M1 antag: inactive; ATG4B inh: inactive; M1 PAM: inactive; Myeloid diff MLP: inactive; SKN-1 inh: inactive; CHRM1 agonist: inactive

Compound activity (PubChem BioAssay)
